From PubChem BioAssay AID624123 (The Scripps Research Institute Molecular Screening Center, 2012) come the findings set out here.

A number with no mark means an inactive call. The rule behind the calls is not given here. Bounds are passed on as bounds.

A short description of the experiment: GFP fluorescence inhibitors and quenchers, late-stage follow-up, artefact control for Rin1-Abl interaction inhibitor project, biochemical, dose response, round 1 (AID 624123). To be noted: GFP fluorescence interference/quenching counterscreen.
As for `COc1ccc(C(=O)N2CCC(C(=O)Nc3ccc(CC(=O)Nc4ccc(C(=O)N(C)C5CC5)cc4)cc3)CC2)cc1`, the IC50 is over 67.5 µM.
For `CN(C(=O)c1ccc(NC(=O)Cc2ccc(NC(=O)C3CCN(C(=O)c4ccc(F)cc4)CC3)cc2)cc1)C1CC1` the value was over 67.5 µM.
Then `CN(C(=O)c1ccc(NC(=O)Cc2ccc(NC(=O)C3CCN(C(=O)c4ccccc4)CC3)cc2)cc1)C1CC1`, with over 67.5 µM; and `CN(C(=O)c1ccc(NC(=O)Cc2ccc(NC(=O)C3CCN(C(=O)c4cccc(F)c4)CC3)cc2)cc1)C1CC1`, with over 67.5 µM.

For orientation: IC50 means the concentration needed to halve the response being measured.
